Source: PubChem BioAssay (NCI)
Where “and” joins values, the source holds several entries; their conditions need not be identical. Equal values may be shown once. About 83,000 compounds went through this panel and 20% of them were active in at least one assay; those are over-represented in the sample as a whole.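 96-well plates, one dose, 48 hours. Percent growth reported; active if below 10.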 Calls of active or inactive are those of the source.

Legend:
Assay in all cases: NCI-60 one-dose screen, 48 h (100 = growth as untreated, 0 = no growth, -100 = all killed)
Conditions in all cases: 10 µM unless noted
NCI-H23 lung = system: NCI-H23 lung
NCI-H226 lung = system: NCI-H226 lung
NCI-H322M lung = system: NCI-H322M lung
HOP-62 NSCLC = system: HOP-62 NSCLC
NCI-H460 lung = system: NCI-H460 lung
HOP-92 NSCLC = system: HOP-92 NSCLC
NCI-H522 lung = system: NCI-H522 lung
A549/ATCC NSCLC = system: A549/ATCC NSCLC
786-0 renal = system: 786-0 renal
COLO 205 colon = system: COLO 205 colon

| Compound | growth (NCI-H23 lung) | growth (NCI-H226 lung) | growth (NCI-H322M lung) | growth (HOP-62 NSCLC) | growth (NCI-H460 lung) | growth (HOP-92 NSCLC) | growth (NCI-H522 lung) | growth (A549/ATCC NSCLC) | growth (786-0 renal) | growth (COLO 205 colon) |
| --- | --- | --- | --- | --- | --- | --- | --- | --- | --- | --- |
| O=c1[nH]c(=O)n(C2OC(CO)C(O)C2O)cc1I (stereo unspecified) | 104% (inactive) and 108% (inactive) | 91.8% (inactive) and 117% (inactive) | 100% (inactive) and 102% (inactive) | 101% (inactive) and 96.4% (inactive) | 116% (inactive) and 125% (inactive) | 77.7% (inactive) | 80.5% (inactive) and 112% (inactive) | 96.3% (inactive) and 100% (inactive) | 105% (inactive) and 108% (inactive) | 114% (inactive) and 102% (inactive) |
| COc1ccc(COC=O)cc1 | 97.3% (inactive) | 100% (inactive) | 99.1% (inactive) | 98.4% (inactive) | 104% (inactive) | 109% (inactive) | 95.5% (inactive) | 106% (inactive) | 103% (inactive) | 108% (inactive) |
| CC(=O)C[n+]1ccccc1Sc1ccc(Cl)cc1 | 100% (inactive) | 91.1% (inactive) | 99.6% (inactive) | 107% (inactive) | 77% (inactive) | 98.8% (inactive) | 108% (inactive) | 84.6% (inactive) | 82.6% (inactive) | 109% (inactive) |
| CCC(C)(O)CCC(C)(O)CC (stereo unspecified) | 87.1% (inactive) | 108% (inactive) | 102% (inactive) | 93.5% (inactive) | 116% (inactive) | 104% (inactive) | 103% (inactive) | 106% (inactive) | 99.3% (inactive) | 108% (inactive) |
| Clc1ccc2c(c1)N(C1CCCN(Cc3ccccc3)C1)c1ccccc1S2 (stereo unspecified) | 61.9% (inactive) | 82.1% (inactive) | 31.1% (inactive) | 82.1% (inactive) | 25.4% (inactive) | 51.7% (inactive) | 14.9% (inactive) | – | 61.8% (inactive) | 3.47% (active) |
| OC(CC(c1ccccc1)c1cccc2ccccc12)(c1ccccc1)c1ccccc1 (stereo unspecified) | 76.2% (inactive) and 71.1% (inactive) | 77.9% (inactive) and 79.1% (inactive) | 97.5% (inactive) and 105% (inactive) | 94.6% (inactive) and 97% (inactive) | 89.2% (inactive) and 91.4% (inactive) | 49.5% (inactive) and 58.4% (inactive) | 47.9% (inactive) and 62.7% (inactive) | – | 85.7% (inactive) and 79.7% (inactive) | 90.3% (inactive) and 92.4% (inactive) |
| C/C=C(/C(=O)NC(N)=O)C(C)C | 104% (inactive) | 116% (inactive) | 109% (inactive) | 111% (inactive) | 100% (inactive) | 94.5% (inactive) | 108% (inactive) | 97.7% (inactive) | 96.9% (inactive) | 97.5% (inactive) |
| c1ccc2c[n+](Cc3ccc4ccccc4n3)ccc2c1 | 69.1% (inactive) | 85.8% (inactive) | 104% (inactive) | 80.1% (inactive) | 88.4% (inactive) | 56% (inactive) | 84.9% (inactive) | 65.5% (inactive) | 95.3% (inactive) | 46.5% (inactive) |
| O=C(O)c1cccc(Br)c1 | 111% (inactive) and 102% (inactive) | 98.5% (inactive) | 96.4% (inactive) and 95.8% (inactive) | 95.5% (inactive) and 100% (inactive) | 115% (inactive) and 105% (inactive) | 101% (inactive) and 102% (inactive) | 103% (inactive) and 85.5% (inactive) | – | 96.4% (inactive) and 96.8% (inactive) | 115% (inactive) |
| CC(C)(C)C1=CC(=O)C(C(C)(C)C)=CC1=O | 84.3% (inactive) and 103% (inactive) | 90.3% (inactive) and 102% (inactive) | 104% (inactive) and 102% (inactive) | 90.2% (inactive) and 97.8% (inactive) | 99.7% (inactive) | 83.8% (inactive) and 100% (inactive) | 82.5% (inactive) and 88.9% (inactive) | – | 93.3% (inactive) and 105% (inactive) | 116% (inactive) |
| O=C(/C=C/C=C/c1ccc2c(c1)OCO2)N1CCCCC1 | 95.6% (inactive) and 102% (inactive) | 104% (inactive) and 95% (inactive) | 101% (inactive) and 113% (inactive) | 100% (inactive) | 109% (inactive) and 113% (inactive) | 97.3% (inactive) and 89.6% (inactive) | 115% (inactive) and 81.1% (inactive) | 104% (inactive) and 98.5% (inactive) | 103% (inactive) and 57.4% (inactive) | 114% (inactive) and 106% (inactive) |
| CNc1ccc(O)cc1 | 114% (inactive) and 104% (inactive) | 85.2% (inactive) and 93.6% (inactive) | 122% (inactive) and 98.3% (inactive) | 104% (inactive) | 105% (inactive) and 115% (inactive) | 102% (inactive) | 96.3% (inactive) and 93% (inactive) | – | 109% (inactive) and 106% (inactive) | 132% (inactive) and 117% (inactive) |
| O=S(=O)(O)c1ccc2cc(O)ccc2c1 | 98.3% (inactive) | 98% (inactive) | 99.2% (inactive) | 99.7% (inactive) | 102% (inactive) | 88.8% (inactive) | 90% (inactive) | – | 104% (inactive) | 103% (inactive) |
| Cc1cc(=NO)cc(C)n1O | 109% (inactive) | 114% (inactive) | 94.3% (inactive) | 100% (inactive) | 107% (inactive) | 111% (inactive) | 120% (inactive) | 113% (inactive) | 107% (inactive) | 113% (inactive) |
| Nc1ccc(O)c(C(=O)O)c1 | 92.7% (inactive) and 105% (inactive) and 94.2% (inactive) | 95.4% (inactive) and 92.4% (inactive) and 116% (inactive) | 131% (inactive) and 106% (inactive) and 99.2% (inactive) | 92.5% (inactive) and 103% (inactive) and 90.9% (inactive) | 103% (inactive) and 101% (inactive) and 116% (inactive) | 104% (inactive) and 105% (inactive) | 102% (inactive) and 101% (inactive) | – | 98.9% (inactive) and 101% (inactive) and 94.7% (inactive) | 107% (inactive) and 134% (inactive) |
| Cc1cccc(Cl)c1N | 99.6% (inactive) | 118% (inactive) | 127% (inactive) | 104% (inactive) | 107% (inactive) | 94.1% (inactive) | 105% (inactive) | 96.4% (inactive) | 113% (inactive) | 119% (inactive) |
| O=COCCCc1ccccc1 | 109% (inactive) | 95.4% (inactive) | 104% (inactive) | 86.4% (inactive) | 107% (inactive) | 84.9% (inactive) | 80.5% (inactive) | – | 105% (inactive) | 106% (inactive) |
| O=C1Cc2ccccc2C(=O)N1 | 103% (inactive) | 101% (inactive) | 96.3% (inactive) | 84.6% (inactive) | 110% (inactive) | 49.9% (inactive) | 77.2% (inactive) | 86.1% (inactive) | 82.1% (inactive) | 99.2% (inactive) |
| CCCC(=O)Oc1ccc(CC)cc1 | 96.5% (inactive) | 110% (inactive) | 106% (inactive) | 98.9% (inactive) | 105% (inactive) | 115% (inactive) | 93% (inactive) | 101% (inactive) | 99.7% (inactive) | 104% (inactive) |
| COc1ccc2nccc(Cl)c2c1 | 98.4% (inactive) | 85.1% (inactive) | 97.1% (inactive) | 98.4% (inactive) | 109% (inactive) | 98.7% (inactive) | 90.7% (inactive) | – | 94.7% (inactive) | 105% (inactive) |
| Clc1ccc(/C=C/c2ccc3ccccc3n2)cc1 | 37.6% (inactive) and 89.5% (inactive) and 71.2% (inactive) | 84.1% (inactive) and 81.1% (inactive) and 92.6% (inactive) | 38.8% (inactive) and 90.3% (inactive) and 86.1% (inactive) | 45.2% (inactive) and 95.4% (inactive) and 93.5% (inactive) | 8.45% (active) and 86% (inactive) and 81.1% (inactive) | 42.9% (inactive) and 67% (inactive) and 85.3% (inactive) | -38.8% (active) and 79.1% (inactive) and 76.8% (inactive) | 25.9% (inactive) and 92.3% (inactive) and 96.6% (inactive) | 55.3% (inactive) and 97.8% (inactive) and 100% (inactive) | -6.62% (active) and 112% (inactive) and 100% (inactive) |
| CC(=O)/C(N=Nc1ccc(S(=O)(=O)c2ccc(N=N/C(C(C)=O)=C(/C)O)cc2)cc1)=C(\C)O | 97.6% (inactive) | 114% (inactive) | 106% (inactive) | 103% (inactive) | 93.2% (inactive) | 90.3% (inactive) | 105% (inactive) | 105% (inactive) | 112% (inactive) | 113% (inactive) |
